In assay [1] the target is human Thyroid Receptor alpha (THRa1), THRA (gene 7067) (UniProt P10827). The assay can be described thus: ATG_THRa1_TRANS: Attagene TRANS-FACTORIAL HepG2 Assay for human Thyroid Receptor alpha (THRa1) (AID 2283014; active = hit-call score of the fitted dose curve at least 0.9, where 1 is the maximum). In short, it runs like this:
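HepG2 cells transiently transfected with chimeric NR-Gal4 and GAL4-UAS reporter units, dosed 24 h. Reporter mRNA quantified by RT-PCR, fluorescent labeling, HpaI digestion and capillary electrophoresis; gain-of-signal fit versus DMSO.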

Read-out in assay [2]: E-selectin (Homo sapiens) (UniProt P16581)
The assay can be described thus: BSK_3C_Eselectin: BioMAP Diversity Plus: 3C Assay for Eselectin Biomarker Activity (AID 2283015).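 Note: cell surface E-selectin protein quantified by ELISA 24 h after dosing.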 As to conditions: primary human endothelial cells (HUVEC); actives raise or lower the signal. In short, it runs like this:
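Primary human umbilical vein endothelial cells (3C system), read 24 h after compound addition; E-selectin measured by ELISA. Bidirectional curve fitting against DMSO baseline; cytotoxicity by parallel SRB total-protein staining.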

Read-out in assay [3]: Interleukin-1 alpha (IL1a), IL1A (gene 3552)
Description: BSK_BE3C_IL1a: BioMAP Diversity Plus: BE3C Assay for Interleukin-1 alpha (IL1a) Biomarker Activity (AID 2283016). As to conditions: primary human bronchial epithelial cells; actives raise or lower the signal. The essentials:
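Human primary bronchial epithelial cells (BE3C system) were dosed with compound and IL-1a measured by ELISA 24 h later. Activity was fitted bidirectionally against DMSO baseline; cytotoxicity was tracked in parallel cultures by SRB total-protein staining.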

Read-out in assay [4]: Monocyte Chemoattractant Protein-1 (MCP1), CCL2 (gene 6347)
Description: BSK_3C_MCP1: BioMAP Diversity Plus: 3C Assay for Monocyte Chemoattractant Protein-1 (MCP1) Biomarker Activity (AID 2283017). As to conditions: primary human endothelial cells (HUVEC); actives raise or lower the signal. The essentials: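 Human umbilical vein endothelial cells (3C system) exposed to chemicals for 24 h; MCP-1 quantified by ELISA against the DMSO baseline with bidirectional fitting, and parallel SRB staining used to assess cytotoxicity.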

Read-out in assay [5]: Monocyte Chemoattractant Protein-1 (MCP1), CCL2 (gene 6347)
Description: BSK_4H_MCP1: BioMAP Diversity Plus: 4H Assay for Monocyte Chemoattractant Protein-1 (MCP1) Biomarker Activity (AID 2283018). As to conditions: primary human endothelial cells (HUVEC); actives raise or lower the signal. In short, it runs like this: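 Human umbilical vein endothelial cells (4H system) dosed with chemical; MCP-1 measured by ELISA 24 h after dosing. Bidirectional curve fitting against DMSO negative control as baseline; parallel SRB total-protein staining tracks overt cytotoxicity.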

Read-out in assay [6]: Human Leukocyte Antigen - DR isotype (HLADR), HLA-DRA (gene 3122)
Description: BSK_3C_HLADR: BioMAP Diversity Plus: 3C Assay for Human Leukocyte Antigen - DR isotype (HLADR) Biomarker Activity (AID 2283019). As to conditions: primary human endothelial cells (HUVEC); actives raise or lower the signal. In short, it runs like this: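 HUVEC monoculture, HLA-DR measured by ELISA 24 h after chemical dosing. Fitted bidirectionally against DMSO baseline; parallel SRB staining assessed cytotoxicity, with 3C proliferation read by SRB at 48 h.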

Read-out in assay [7]: Interleukin-8 (IL8), CXCL8 (gene 3576)
Description: BSK_3C_IL8: BioMAP Diversity Plus: 3C Assay for Interleukin-8 (IL8) Biomarker Activity (AID 2283020). As to conditions: primary human endothelial cells (HUVEC); actives raise or lower the signal. The essentials: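 Primary human umbilical vein endothelial cells (3C system) were exposed to test chemical for 24 h, then IL-8 was quantified by ELISA. Responses were fitted bidirectionally against DMSO vehicle as baseline.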

Read-out in assay [8]: Monokine induced gamma interferon (MIG), CXCL9 (gene 4283)
Description: BSK_3C_MIG: BioMAP Diversity Plus: 3C Assay for Monokine induced gamma interferon (MIG) Biomarker Activity (AID 2283021). As to conditions: primary human endothelial cells (HUVEC); actives raise or lower the signal. The essentials:
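Primary human umbilical vein endothelial cells in the 3C system were exposed to chemical for 24 h, after which MIG was quantified by ELISA. Activity was fitted bidirectionally against DMSO as negative control and baseline.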

Assay [9] addresses human Vitamin D Receptor (VDR), VDR (gene 7421) (UniProt P11473). Description: ATG_VDR_TRANS: Attagene TRANS-FACTORIAL HepG2 Assay for human Vitamin D Receptor (VDR) (AID 2283022; active = hit-call score of the fitted dose curve at least 0.9, where 1 is the maximum). In short, it runs like this:
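HepG2 cells were transiently transfected with GAL4-UAS reporter units and a chimeric VDR-Gal4 construct, then dosed for 24 hours. Reporter mRNA was quantified by RT-PCR, fluorescent labeling, HpaI digestion and capillary electrophoresis; gain of signal analysed vs DMSO.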

A short description of assay [10]: BSK_3C_SRB: Viability Assessment in the BioMAP Diversity Plus: 3C Assay (AID 2283023).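 Note: fitted both ways against DMSO so a hit may be signal rise or drop.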 As to conditions: primary human endothelial cells (HUVEC). The essentials:
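Human umbilical vein endothelial cells in the 3C system, treated 24 h. Total protein measured by 0.1% sulforhodamine B staining after 10% TCA fixation, read at 560 nm; bidirectional fit versus DMSO.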

Read-out in assay [11]: Matrix Metallopeptidase 1 (MMP1), MMP1 (gene 4312)
Description: BSK_BE3C_MMP1: BioMAP Diversity Plus: BE3C Assay for Matrix Metallopeptidase 1 (MMP1) Biomarker Activity (AID 2283024). As to conditions: primary human bronchial epithelial cells; actives raise or lower the signal. The essentials:
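Primary human bronchial epithelial cells were dosed with test chemicals, and MMP1 levels were measured by ELISA 24 h later. Data were fitted bidirectionally against DMSO as the negative control and activity baseline.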

Read-out in assay [12]: Pselectin, SELP (gene 6403)
The assay can be described thus: BSK_4H_Pselectin: BioMAP Diversity Plus: 4H Assay for Pselectin Biomarker Activity (AID 2283026). As to conditions: primary human endothelial cells (HUVEC); actives raise or lower the signal. In short, it runs like this: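 Primary human umbilical vein endothelial cells were exposed to test chemical for 24 h, then cell-surface P-selectin was quantified by ELISA. Activity was fitted bidirectionally against DMSO as negative control and baseline.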

Assay [13] in a line: BSK_4H_SRB: Viability Assessment in the BioMAP Diversity Plus: 4H Assay (AID 2283027).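 Note: cells exposed to compound for 24 h before staining.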 As to conditions: primary human endothelial cells (HUVEC). The essentials:
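Absorbance at 560 nm of SRB-stained total protein served as the viability read-out in confluent primary human umbilical vein endothelium 24 h after chemical treatment. Curves were fitted bidirectionally against DMSO as negative control.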

The nature of assay [14]: BSK_BE3C_SRB: Viability Assessment in the BioMAP Diversity Plus: BE3C Assay (AID 2283028). As to conditions: primary human bronchial epithelial cells. In short, it runs like this:
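Human bronchial epithelial primary cells in confluent culture, 24 h after chemical dosing; total protein by 0.1% SRB staining after 10% TCA fixation, read at 560 nm. Bidirectional fitting versus DMSO baseline.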

Read-out in assay [15]: Urokinase-type plasminogen activator receptor (uPAR), PLAUR (gene 5329)
Description: BSK_4H_uPAR: BioMAP Diversity Plus: 4H Assay for Urokinase-type plasminogen activator receptor (uPAR) Biomarker Activity (AID 2283030). As to conditions: primary human endothelial cells (HUVEC); actives raise or lower the signal. In short, it runs like this:
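Human umbilical vein endothelial cells in the 4H system, 24 h after chemical dosing. Cell-surface uPAR measured by ELISA, fitted in both directions versus DMSO; cytotoxicity checked by SRB total protein in parallel cultures.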

Read-out in assay [16]: Vascular endothelial growth factor receptor 2 (Homo sapiens) (UniProt P35968)
Description: BSK_4H_VEGFRII: BioMAP Diversity Plus: 4H Assay for Vascular endothelial growth factor receptor 2 (VEGFR2) Biomarker Activity (AID 2283031). As to conditions: primary human endothelial cells (HUVEC); actives raise or lower the signal. In short, it runs like this: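 Primary human umbilical vein endothelial cells (4H system), 24 h exposure; cell-surface VEGFR2 measured by ELISA. Bidirectional fitting versus DMSO; cytotoxicity checked in parallel by SRB total-protein staining.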

Read-out in assay [17]: Human Leukocyte Antigen - DR isotype (HLADR), HLA-DRA (gene 3122)
Description: BSK_BE3C_HLADR: BioMAP Diversity Plus: BE3C Assay for Human Leukocyte Antigen - DR isotype (HLADR) Biomarker Activity (AID 2283032). As to conditions: primary human bronchial epithelial cells; actives raise or lower the signal. The essentials: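 Human primary bronchial epithelial cells in the BE3C system were exposed to chemicals for 24 h, after which HLA-DR levels were quantified by ELISA. Activity was fitted bidirectionally, gain or loss of signal, against DMSO as negative control and baseline.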

Read-out in assay [18]: Vascular cell adhesion molecule 1 (VCAM1), VCAM1 (gene 7412)
Description: BSK_4H_VCAM1: BioMAP Diversity Plus: 4H Assay for Vascular cell adhesion molecule 1 (VCAM1) Biomarker Activity (AID 2283033).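 Note: cell-surface VCAM-1 protein measured by ELISA.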 As to conditions: primary human endothelial cells (HUVEC); actives raise or lower the signal. In short, it runs like this: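 Primary human umbilical vein endothelial cells were exposed to chemicals for 24 h, after which VCAM-1 was quantified by ELISA. Responses were fitted bidirectionally against DMSO as negative control and activity baseline.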

For assay [19], the target named is human Retinoid X Receptor beta (RXRb), RXRB (gene 6257) (UniProt P28702). The assay can be described thus: ATG_RXRb_TRANS: Attagene TRANS-FACTORIAL HepG2 Assay for human Retinoid X Receptor beta (RXRb) (AID 2283013; active = hit-call score of the fitted dose curve at least 0.9, where 1 is the maximum). In short, it runs like this:
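HepG2 cells transiently transfected with multiplexed reporter units driven by GAL4-UAS and exogenous chimeric NR-Gal4 proteins; treated 24 h. Reporter mRNA measured by RT-PCR, 6-FAM labelling and capillary electrophoresis; gain-of-signal fitted versus DMSO baseline.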

A word on the AC50: it is the midpoint of the concentration-response curve, whichever way the signal moves.

Inconclusive results are not listed. A structure can be active in one record and inactive in another. Active and inactive are the calls of the source. Rule for the calls, unless noted: active = hit-call score of the fitted dose curve at least 0.9, where 1 is the maximum; inactive = score below 0.9.

Chain of human Vitamin D Receptor (VDR), VDR (gene 7421) (P11473 whole entry, looked up, the tested form may be a part): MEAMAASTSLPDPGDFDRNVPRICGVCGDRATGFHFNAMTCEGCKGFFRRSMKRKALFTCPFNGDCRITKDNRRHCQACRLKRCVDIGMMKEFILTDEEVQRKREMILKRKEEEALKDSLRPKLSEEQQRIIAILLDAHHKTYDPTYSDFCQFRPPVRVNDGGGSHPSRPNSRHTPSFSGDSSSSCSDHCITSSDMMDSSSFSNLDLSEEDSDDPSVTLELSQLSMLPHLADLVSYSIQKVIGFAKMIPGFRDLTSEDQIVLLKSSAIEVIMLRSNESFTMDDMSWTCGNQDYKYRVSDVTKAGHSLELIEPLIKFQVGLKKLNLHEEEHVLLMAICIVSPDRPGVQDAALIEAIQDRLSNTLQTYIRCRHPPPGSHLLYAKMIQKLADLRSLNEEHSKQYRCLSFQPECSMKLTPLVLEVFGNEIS
Chain of E-selectin (Homo sapiens) (P16581 whole entry, looked up): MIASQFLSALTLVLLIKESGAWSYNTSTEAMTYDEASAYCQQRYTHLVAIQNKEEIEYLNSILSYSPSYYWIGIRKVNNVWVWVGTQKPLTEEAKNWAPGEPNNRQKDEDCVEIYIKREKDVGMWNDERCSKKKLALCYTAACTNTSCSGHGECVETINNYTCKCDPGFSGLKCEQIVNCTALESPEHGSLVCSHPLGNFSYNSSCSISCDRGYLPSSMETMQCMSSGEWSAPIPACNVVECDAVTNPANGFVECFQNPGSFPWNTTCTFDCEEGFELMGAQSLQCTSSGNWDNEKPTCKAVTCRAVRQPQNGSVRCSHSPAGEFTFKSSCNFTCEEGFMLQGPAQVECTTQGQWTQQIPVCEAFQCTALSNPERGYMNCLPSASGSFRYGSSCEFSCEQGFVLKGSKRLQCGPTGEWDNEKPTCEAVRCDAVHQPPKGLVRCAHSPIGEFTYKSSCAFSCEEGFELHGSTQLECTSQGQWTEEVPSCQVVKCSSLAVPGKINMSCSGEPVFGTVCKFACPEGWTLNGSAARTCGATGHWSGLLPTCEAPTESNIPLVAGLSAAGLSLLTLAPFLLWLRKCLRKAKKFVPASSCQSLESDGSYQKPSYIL
Chain of human Thyroid Receptor alpha (THRa1), THRA (gene 7067) (P10827 whole entry, looked up, the tested form may be a part): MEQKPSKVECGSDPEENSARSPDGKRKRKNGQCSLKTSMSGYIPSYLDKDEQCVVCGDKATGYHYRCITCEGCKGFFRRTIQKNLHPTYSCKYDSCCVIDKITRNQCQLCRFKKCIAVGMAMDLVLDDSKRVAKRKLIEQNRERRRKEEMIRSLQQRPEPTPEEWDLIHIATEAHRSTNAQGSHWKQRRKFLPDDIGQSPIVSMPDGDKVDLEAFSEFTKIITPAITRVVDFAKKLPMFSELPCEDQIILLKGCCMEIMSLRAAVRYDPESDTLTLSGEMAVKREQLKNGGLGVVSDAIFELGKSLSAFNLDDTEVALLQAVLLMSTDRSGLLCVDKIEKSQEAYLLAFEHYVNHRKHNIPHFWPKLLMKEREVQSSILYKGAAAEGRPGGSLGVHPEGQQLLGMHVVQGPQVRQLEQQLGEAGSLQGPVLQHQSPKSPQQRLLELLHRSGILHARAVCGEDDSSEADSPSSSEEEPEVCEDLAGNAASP
Chain of human Retinoid X Receptor beta (RXRb), RXRB (gene 6257) (P28702 whole entry, looked up, the tested form may be a part): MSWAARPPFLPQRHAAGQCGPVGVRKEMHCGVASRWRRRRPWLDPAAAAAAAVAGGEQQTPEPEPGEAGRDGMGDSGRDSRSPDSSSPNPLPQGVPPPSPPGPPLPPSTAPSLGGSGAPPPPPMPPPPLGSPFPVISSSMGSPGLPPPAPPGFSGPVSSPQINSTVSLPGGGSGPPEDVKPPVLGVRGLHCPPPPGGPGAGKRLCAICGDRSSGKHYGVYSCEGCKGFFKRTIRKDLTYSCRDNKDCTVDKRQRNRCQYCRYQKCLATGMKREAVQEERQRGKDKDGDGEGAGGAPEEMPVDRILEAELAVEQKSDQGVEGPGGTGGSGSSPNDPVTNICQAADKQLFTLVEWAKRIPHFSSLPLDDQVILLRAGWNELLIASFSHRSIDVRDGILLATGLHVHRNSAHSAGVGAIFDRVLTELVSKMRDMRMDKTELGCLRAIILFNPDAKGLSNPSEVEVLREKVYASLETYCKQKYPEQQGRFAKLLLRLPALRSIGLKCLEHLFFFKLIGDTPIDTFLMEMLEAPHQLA

As to `[Cl][Nd]([Cl])[Cl]`, in [1], the result was inactive.
Regarding `c1ccc(-c2ccccn2)nc1`, the outcome in assay [1], in assay [2], in assay [3], in [4], in assay [6] and in assay [7] was inactive. In addition, the result in [8], in assay [9], in [10], in [11], in assay [12] and in [13] was inactive. Besides, the result in assay [14], in [15], in assay [16], in assay [17] and in [18] was inactive. In assay [5], the AC50 was 20 µM (active).
Regarding `O=C(O)Cc1c(Cl)ccc(Cl)c1Cl`, the outcome in [1] was inactive.
On the same count and under the same terms, the value for `C=COCCCC` was “inactive”; that for `C=CC(=O)OCCC(=O)O` was “inactive”.
For `CCN(CC#N)c1cccc(C)c1`, the compound was called inactive in assay [19] and in [9].
As for `CCCCNc1ccc(NCCCC)c2c1C(=O)c1ccccc1C2=O`, the outcome in [1], in [2], in assay [3], in assay [4], in assay [6] and in assay [7] was inactive. Moreover, the outcome in assay [8], in assay [10], in [12], in assay [13], in assay [14] and in assay [15] was inactive. Further, the result in assay [16] and in [18] was inactive. Also, the results for the half-maximal activity concentration (AC50) in [5], in assay [11] and in assay [17] were 0.00419 µM (active), 6.81 µM (active) and 5 µM (active), respectively.
Regarding `CCN(CC)c1ccc(C(=O)c2ccccc2C(=O)O)c(O)c1`, in [1], the outcome was inactive.
On the same count and under the same terms, under `O=C1C=CC(=O)O1` stands “inactive”; under `[Cl][In]([Cl])[Cl]`, “inactive”.
Consider `c1ccc2c(c1)ccc1cc3c(ccc4ccccc43)cc12`, for which the call in assay [1], in assay [2], in assay [3], in [4], in assay [5] and in assay [6] was inactive. Further, the result in assay [7], in [8], in assay [10], in [12], in [13] and in assay [14] was inactive. The result in assay [15], in [16], in assay [17] and in assay [18] was inactive. Moreover, the AC50 in [11] is 0.015 µM (active); in assay [15] it was 0.267 µM (active).
As for `CO[Si](OC)(OC)c1ccccc1`, the compound was classed as inactive in assay [1], in assay [2], in assay [3], in assay [4], in assay [5] and in [6]. Besides, the outcome in [7], in [8], in assay [9], in assay [10], in assay [11] and in assay [12] was inactive. The result in assay [13], in assay [14], in assay [15], in [16], in assay [17] and in [18] was inactive.
For the compound `C=C(C)[C@@H]1CCC2=CCC[C@@H](C)[C@]2(C)C1`, the concentration at half-maximal activity (AC50) in assay [19] is 47.6 µM (active). Moreover, in assay [9], the compound was classed as inactive.
With `N=c1ccn2c(n1)O[C@H]1[C@H](O)[C@@H](CO)O[C@H]12`, the result in [1] was inactive.

For the origin of these results see PubChem BioAssay (EPA / NIEHS).
